Ten compounds from PubChem BioAssay (NCI) can be followed below.

A short description of test [1]: NCI Yeast Anticancer Drug Screen. Data for the rad50 strain (AID 155).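 Note: 0% = growth of vehicle-only cultures of the same strain.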 The conditions noted are these: S. cerevisiae rad50 strain growth inhibition, stronger effect = higher value. The method in brief:
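Vehicle-treated cultures provide the reference for the growth inhibition reported for compound-exposed, repair-deficient yeast.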

The nature of test [2]: NCI Yeast Anticancer Drug Screen. Data for the mec2-1 strain (AID 157). Conditions: S. cerevisiae mec2-1 strain, stronger effect = higher value. The method in brief:
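Test agents were screened against the mec2-1 yeast strain, with defined DNA repair or cell cycle alteration. Growth was scored as inhibition against vehicle-only controls.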

Test [3] in a line: NCI Yeast Anticancer Drug Screen. Data for the sgs1 mgt1 strain (AID 161).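 Note: 0% = growth of cultures given vehicle only.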 The conditions noted are these: S. cerevisiae sgs1 mgt1 strain, stronger effect = higher value. In short, it runs like this: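 Mutant yeast exposed to compound; growth scored against vehicle-only wells.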
The nature of test [4]: NCI Yeast Anticancer Drug Screen. Data for the cln2 rad14 strain (AID 165).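 Note: 0% = growth equal to vehicle treated cultures.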 The conditions noted are these: S. cerevisiae cln2 rad14 strain, stronger effect = higher value. The method in brief:
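Growth of compound-exposed yeast (cln2 rad14 genotype) measured and expressed as inhibition relative to vehicle.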

The nature of test [5]: NCI Yeast Anticancer Drug Screen. Data for the bub3 strain (AID 167). The conditions noted are these: S. cerevisiae bub3 mutant strain, stronger effect = higher value. In short, it runs like this:
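Mutant yeast screening strain plus compound; vehicle-treated cultures serve as the 0% inhibition reference.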

Test [6] is described as follows: NCI Yeast Anticancer Drug Screen. Data for the mlh1 rad18 strain (AID 175). The conditions noted are these: S. cerevisiae mlh1 rad18 strain growth inhibition, stronger effect = higher value. The method in brief:
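In this whole-cell yeast screen, a strain with altered DNA damage repair is challenged with compound, and its growth is measured against matched vehicle-treated controls.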

Setting [7] is: at 5.0 µM (retest, dose inferred, filed as 0.5).
[8] abbreviates: at 50.0 µM (retest, dose inferred, filed as 5.0).

Each structure is given as a SMILES string. About 79,000 compounds went through this panel and 15% of them were active in at least one assay; those are over-represented in the sample as a whole. A number with no mark means an inactive call. The source made the active and inactive calls. Cut-off read from the data, not from the text of the source: active = growth inhibition above about 70%; inactive = the rest.

`ON=C1Cc2ccccc2-c2ccccc2C1`: the growth inhibition in test [1] (setting [7]) is 2%; in test [1] (setting [8]) it was 1%; in test [1] (at 50.0 µM), -23%; in test [2] (setting [7]), 2%; in test [2] (setting [8]), 5%; in test [2] (at 50.0 µM) it was -11.1%. The growth inhibition was 8% in test [3] (setting [7]); 4% in test [3] (setting [8]); -3.3% in test [3] (at 50.0 µM); 1% in test [4] (setting [7]); 7% in test [4] (setting [8]); 39.2% in test [4] (at 50.0 µM). For the same compound, the growth inhibition is -5% in test [5] (setting [7]); 1% in test [5] (setting [8]); 6.1% in test [5] (at 50.0 µM); -3% in test [6] (setting [7]); -2% in test [6] (setting [8]); 17.1% in test [6] (at 50.0 µM).
Regarding `CC(C)(CN1CCCCC1)C(/C=C/c1ccc(Cl)c(Cl)c1)=N\NC(=O)N/N=C(/C=C/c1ccc(Cl)c(Cl)c1)C(C)(C)CN1CCCCC1`, the growth inhibition in test [1] (setting [7]) is 42%; in test [1] (setting [8]), 98% (active); in test [1] (at 50.0 µM), 90.5% (active); in test [2] (setting [7]) it was 29%; in test [2] (setting [8]), 99% (active); in test [2] (at 50.0 µM) it was 93.3% (active). For the same compound, the growth inhibition in test [3] (setting [7]) is 41%; in test [3] (setting [8]), 99% (active); in test [3] (at 50.0 µM), 92.8% (active); in test [4] (setting [7]), 31%; in test [4] (setting [8]) it was 98% (active); in test [4] (at 50.0 µM) it was 91.2% (active). Further, the growth inhibition in test [5] (setting [7]) is 39%; in test [5] (setting [8]), 67%; in test [5] (at 50.0 µM) it was 91.8% (active); in test [6] (setting [7]), 56%; in test [6] (setting [8]), 99% (active); in test [6] (at 50.0 µM), 90% (active).
In the case of `COC(=O)C1=C(CS(=O)c2ccccc2[N+](=O)[O-])ON(C)C1c1ccccc1` (stereo not given), the growth inhibition in test [1] (setting [7]) is 3%; in test [1] (setting [8]) it was 49%; in test [1] (at 50.0 µM), 6.55%; in test [2] (setting [7]) it was -9%; in test [2] (setting [8]) it was 66%; in test [2] (at 50.0 µM), 53.1%. Further, the growth inhibition in test [3] (setting [7]) is 13%; in test [3] (setting [8]), 74% (active); in test [3] (at 50.0 µM), 56.8%; in test [4] (setting [7]) it was -4%; in test [4] (setting [8]) it was 11%; in test [4] (at 50.0 µM) it was 22.2%. Further, the growth inhibition in test [5] (setting [7]) is -3%; in test [5] (setting [8]), 45%; in test [5] (at 50.0 µM), 59.4%; in test [6] (setting [7]), 5%; in test [6] (setting [8]), 13%; in test [6] (at 50.0 µM) it was 68.5%.
Consider `CCCCCCCCCCCCCCCc1nc(SCC(=O)O)n[nH]1`, for which the growth inhibition in test [1] (setting [7]) is 2%; in test [1] (setting [8]), 58%; in test [1] (at 50.0 µM), 54.8%; in test [2] (setting [7]), 0%; in test [2] (setting [8]), 52%; in test [2] (at 50.0 µM) it was 55.9%. Further, the growth inhibition was 18% in test [3] (setting [7]); 54% in test [3] (setting [8]); 74.2% (active) in test [3] (at 50.0 µM); 3% in test [4] (setting [7]); 40% in test [4] (setting [8]); 80.5% (active) in test [4] (at 50.0 µM). Also, the growth inhibition in test [5] (setting [7]) was -1%; in test [5] (setting [8]), 67%; in test [5] (at 50.0 µM), 37.1%; in test [6] (setting [7]) it was 9%; in test [6] (setting [8]), 71% (active); in test [6] (at 50.0 µM), 89.5% (active).
For `O=c1[nH]n(CCc2ccccn2)c(=O)c(Cl)c1Cl`, the growth inhibition in test [1] (setting [7]) was -5%; in test [1] (setting [8]), -5%; in test [1] (at 50.0 µM), 9.25%; in test [2] (setting [7]), -9%; in test [2] (setting [8]) it was -1%; in test [2] (at 50.0 µM), 1.95%. For the same compound, the growth inhibition in test [3] (setting [7]) is -3%; in test [3] (setting [8]), -26%; in test [3] (at 50.0 µM) it was 12.4%; in test [4] (setting [7]), 2%; in test [4] (setting [8]), 6%; in test [4] (at 50.0 µM) it was -6.2%. In addition, the growth inhibition was 2% in test [5] (setting [7]); 7% in test [5] (setting [8]); -11.2% in test [5] (at 50.0 µM); -17% in test [6] (setting [7]); 13% in test [6] (setting [8]); -17.2% in test [6] (at 50.0 µM).
As to `CN(C)c1ccc(C(O)(Cc2cccnc2)c2ccc(N(C)C)cc2)cc1`, the growth inhibition in test [1] (setting [7]) is -3%; in test [1] (setting [8]) it was 2%; in test [1] (at 50.0 µM), 39.2%; in test [2] (setting [7]) it was -4%; in test [2] (setting [8]), 6%; in test [2] (at 50.0 µM) it was 36.8%. Moreover, the growth inhibition is -2% in test [3] (setting [7]); 4% in test [3] (setting [8]); 53% in test [3] (at 50.0 µM); -1% in test [4] (setting [7]); -4% in test [4] (setting [8]); 13.3% in test [4] (at 50.0 µM). Further, the growth inhibition was -3% in test [5] (setting [7]); 1% in test [5] (setting [8]); 72% (active) in test [5] (at 50.0 µM); -5% in test [6] (setting [7]); 8% in test [6] (setting [8]); 54.9% in test [6] (at 50.0 µM).
`Oc1cc(O)cc(O)c1`: the growth inhibition in test [1] (setting [7]) is 10%; in test [1] (setting [8]) it was 76% (active); in test [1] (at 50.0 µM), 15.7%; in test [2] (setting [7]), -2%; in test [2] (setting [8]) it was 18%; in test [2] (at 50.0 µM), -4.05%. In addition, the growth inhibition in test [3] (setting [7]) is 0%; in test [3] (setting [8]), 19%; in test [3] (at 50.0 µM), 12.3%; in test [4] (setting [7]), 5%; in test [4] (setting [8]), 17%; in test [4] (at 50.0 µM), 7.85%. Also, the growth inhibition is -4% in test [5] (setting [7]); 6% in test [5] (setting [8]); 69% in test [5] (at 50.0 µM); -5% in test [6] (setting [7]); 16% in test [6] (setting [8]); 23.3% in test [6] (at 50.0 µM).
With `CC(O[Si](c1ccccc1)(c1ccccc1)C(C)(C)C)[C@H](NC(=O)OC(C)(C)C)C(=O)O[Si](c1ccccc1)(c1ccccc1)C(C)(C)C` (stereo not given in full), the growth inhibition in test [1] (setting [7]) is 91% (active); in test [1] (setting [8]), 99% (active); in test [1] (at 50.0 µM) it was 89.9% (active); in test [2] (setting [7]), 88% (active); in test [2] (setting [8]), 99% (active); in test [2] (at 50.0 µM), 92.9% (active). Moreover, the growth inhibition in test [3] (setting [7]) is 96% (active); in test [3] (setting [8]), 100% (active); in test [3] (at 50.0 µM) it was 92.8% (active); in test [4] (setting [7]) it was 93% (active); in test [4] (setting [8]), 99% (active); in test [4] (at 50.0 µM), 91.2% (active). Besides, the growth inhibition in test [5] (setting [7]) was 71% (active); in test [5] (setting [8]), 84% (active); in test [5] (at 50.0 µM), 91.3% (active); in test [6] (setting [7]), 93% (active); in test [6] (setting [8]), 99% (active); in test [6] (at 50.0 µM), 89% (active).
For `CCOC(=O)C1(Br)CCN(S(=O)(=O)c2ccc(C)cc2)c2ccccc2C1=O` (stereo not given), the growth inhibition in test [1] (setting [7]) is 1%; in test [1] (setting [8]), 90% (active); in test [1] (at 50.0 µM) it was 96.5% (active); in test [2] (setting [7]), 10%; in test [2] (setting [8]), 97% (active); in test [2] (at 50.0 µM), 98% (active). Further, the growth inhibition in test [3] (setting [7]) was -7%; in test [3] (setting [8]), 96% (active); in test [3] (at 50.0 µM), 97.8% (active); in test [4] (setting [7]), -6%; in test [4] (setting [8]), 66%; in test [4] (at 50.0 µM) it was 95.2% (active). In addition, the growth inhibition in test [5] (setting [7]) is -3%; in test [5] (setting [8]), 95% (active); in test [5] (at 50.0 µM) it was 97.5% (active); in test [6] (setting [7]) it was 18%; in test [6] (setting [8]), 97% (active); in test [6] (at 50.0 µM), 98.4% (active).
As for `Nc1cc(F)cc(F)c1[N+](=O)[O-]`, the growth inhibition in test [1] (setting [7]) was 4%; in test [1] (setting [8]), 21%; in test [1] (at 50.0 µM), 41%; in test [2] (setting [7]) it was 4%; in test [2] (setting [8]) it was 22%; in test [2] (at 50.0 µM) it was 0.45%. Besides, the growth inhibition in test [3] (setting [7]) is 1%; in test [3] (setting [8]), 18%; in test [3] (at 50.0 µM) it was 53.3%; in test [4] (setting [7]), -1%; in test [4] (setting [8]), 6%; in test [4] (at 50.0 µM) it was -15.4%. Also, the growth inhibition is -1% in test [5] (setting [7]); 19% in test [5] (setting [8]); -1.5% in test [5] (at 50.0 µM); 7% in test [6] (setting [7]); 26% in test [6] (setting [8]); 79.7% (active) in test [6] (at 50.0 µM).
